The record followed here is PubChem BioAssay.

As usually defined, the inhibition is the change of the read-out against control, counted positive when it falls.

Assay [1] can be described thus: polyglutamine-triggered caspase-3 activation inhibitors, cell-based (AID 1583). The conditions noted are these: polyglutamine-induced caspase-3 activation, cell assay; stronger effect = higher value;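 tested at 10 µM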.
The nature of assay [2]: suppressors of polyQ aggregation in yeast, 75Q-TubU reporter (AID 1593). Particulars: Yeast 75Q polyglutamine aggregation reporter.
Assay [3] is described as follows: rescue of polyQ-huntingtin neuronal dysfunction in worms, whole organism, C. elegans mechanosensory neurons, N-terminal huntingtin (AID 1599). The conditions noted are these: touch response, stronger effect = higher value.
The nature of assay [4]: inhibitors of mitochondrial cytochrome c release, biochemical, purified mitochondria (AID 1603).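 Also: mouse liver mitochondria challenged with calcium chloride; signal normalized to the plate average as 100%.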 Particulars: stronger effect = lower value.
A short description of assay [5]: inhibitors of polyQ protein aggregation (AID 1604). The conditions noted are these: polyglutamine-induced protein aggregation inhibition assay; stronger effect = higher value; tested at 2.5 µM.
The nature of assay [6]: enhancers of glutamate uptake in motor neurons, MN-1 cell line (AID 1612).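 Also: tested at 1 µM final; 0% = mean of DMSO vehicle wells on each plate; positive means more glutamate uptake than control and negative means less.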 Particulars: MN-1 motor neuron cells, stronger effect = higher value.
The nature of assay [7]: suppressors of polyglutamine aggregation in yeast, 75Q-TubH (AID 1616). The conditions noted are these: S. cerevisiae 75Q-TubH polyglutamine aggregation suppression; stronger effect = higher value.
Assay [8] in a line: reducers of polyQ inclusions in PC12 cells, cell-based, NGF-treated PC12, GFPQ80 (AID 1614).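 Also: lower means fewer inclusions and 0 means no inclusions at all.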 The conditions noted are these: PC12 NGF-treated GFP-polyQ80 inclusion reduction.
Assay [9] is described as follows: circadian clock period modulators, cell-based, LOPAC library, luminescence reporter (AID 2774).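 Also: values are relative to mean of DMSO wells on each plate.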 Particulars: circadian reporter cells, at 7 µM, actives lie on both sides.
Assay [10] in a line: LFS_MB_1R medulloblastoma cell growth inhibition, synergistic combos for chromothripsis tumors, cisplatin or BGB combos (AID 1671452; in the data active = inhibition above about 80%;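 also: cells exposed for 96 hours before readout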). The conditions noted are these: LFS_MB_1R medulloblastoma cells, stronger effect = higher value.
The nature of assay [11]: CRL2098 osteosarcoma cell growth inhibition, synergistic combos for chromothripsis tumors, BGB or cisplatin IC20 combos (AID 1671454; in the data active = inhibition above about 80%;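 also: cells exposed for 96 h before readout; 0% = vehicle DMSO and 100% = killing by high DMSO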). The conditions noted are these: CRL2098 osteosarcoma cells, drug combinations, stronger effect = higher value.
Assay [12] in a line: growth inhibition of BT084 medulloblastoma cells, cell-based, ICGC_MB145, cisplatin and BGB IC40 combos (AID 1671461; in the data active = inhibition above about 80%;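 also: cells exposed to drugs for 96 hours; 0% = vehicle DMSO and 100% = high DMSO full killing control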). Particulars: drug combinations, stronger effect = higher value.
Assay [13] in a line: growth inhibition of RCMB18 medulloblastoma cells, cell-based, cisplatin and BGB IC40 combos (AID 1671462; in the data active = inhibition above about 80%;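 also: cells exposed to compound for four days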). Particulars: stronger effect = higher value.
Assay [14] in a line: growth inhibition of CRL1545 osteosarcoma cells, cell-based, cisplatin and BGB IC20 combos (AID 1671464; in the data active = inhibition above about 80%;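 also: cells exposed to compound for 96 hours before readout; 0% = vehicle DMSO and 100% = high DMSO killing control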). The conditions noted are these: stronger effect = higher value.
[15] abbreviates: measured here: combination with cisplatin, at 0.5 µM.

For some of these results: Results with a measured potency or affinity are listed apart. Activity calls are given as the source filed them. Unless noted, no rule for the calls is given here.

In the case of `CO[C@@]12[C@@H]3NC3CN1C1=C(C(=O)C(N)=C(C)C1=O)[C@@H]2COC(N)=O` (stereo not given in full), the inhibition in assay [1] is -29.8%. In addition, the score in assay [2] was found to be 2. The same compound registered a rescue above control in assay [3] of 0. In assay [4], the cytochrome c release ratio stood at 1. For the same compound, in assay [5], the inhibition of aggregation was 29.2%. Besides, the glutamate uptake change in assay [6] was 0.5%. Also, in [7], the aggregation suppression score amounted to 1.38.

For `C[C@@H]1CC2C3CCC4=CC(=O)C=C[C@]4(C)[C@@]3(F)[C@@H](O)C[C@]2(C)[C@@]1(O)C(=O)CO` (stereo not given in full), in assay [1], the inhibition was -20.4%. The compound further gave a score in assay [2] of 1.07. The compound also had a rescue above control in [3] of -7.18. The cytochrome c release ratio in assay [4] worked out at 0.84. This compound gave an inhibition of aggregation in assay [5] of 31.7%. For the same compound, the glutamate uptake change in assay [6] worked out at 53.3%. In assay [8], this compound gave an inclusion score of 2. Further, in assay [7], the aggregation suppression score stood at 1.35.

For the compound `O=C(O)C1CCCNC1` (stereo not given), in assay [1], the inhibition stood at 28%. The compound further showed a score in assay [2] of 2.59. For the same compound, the rescue above control in assay [3] is -9.05. Moreover, in assay [4], the cytochrome c release ratio was determined as 1.08. Also, the inhibition of aggregation in assay [5] came to 41.5%. Besides, the glutamate uptake change in assay [6] is -1.16%. Besides, the inclusion score in [8] was 2. This compound had an aggregation suppression score in [7] of 1.59. The period change in assay [9] was 0.19 h (inactive).

Take `COc1cc([C@@H]2c3cc4c(cc3[C@H](O)C3COC(=O)[C@@H]32)OCO4)cc(OC)c1OC` (stereo not given in full): in assay [9], the period change was 0.2 h (inactive).

As to `N[C@H]1CONC1=O`, the period change in assay [9] is -0.055 h (inactive).

With `O=C(O)C1=CC(=C(c2ccc(O)c(C(=O)O)c2)c2ccc(O)c(C(=O)O)c2)C=CC1=O`, in assay [9], the period change is -0.145 h (inactive).

For `NCCCNCCCCNCCCN`, the period change in [9] was -0.16 h (inactive).

As for `CC1(C)S[C@@H]2[C@H](NC(=O)COc3ccccc3)C(=O)N2[C@H]1C(=O)O`, in [1], the inhibition amounted to 4.98%. For the same compound, the score in [2] turned out to be 1.39. In [3], the rescue above control was found to be 1.16. Also, in assay [4], the cytochrome c release ratio was 0.65. Besides, the inhibition of aggregation in assay [5] amounted to 70.1%. For the same compound, the glutamate uptake change in [6] is -6.22%. Besides, the inclusion score in assay [8] turned out to be 2. Besides, the aggregation suppression score in assay [7] was determined as 0.899.

In the case of `O=C(O)c1ccccc1Nc1ccccc1`, the period change in assay [9] was -0.04 h (inactive).

Consider `c1ccc(C2CN3CCSC3=N2)cc1` (stereo not given), for which the period change in [9] is 0.075 h (inactive).

Take `CN1CCN(C(c2ccccc2)c2ccc(Cl)cc2)CC1` (stereo not given): in assay [1], the inhibition amounted to 9.79%. Moreover, in assay [2], the score came to 1.32. For the same compound, the rescue above control in assay [3] is 0. Further, in assay [4], the cytochrome c release ratio came to 1.15. The same compound returned an inhibition of aggregation in [5] of 65.4%. Also, in assay [6], the glutamate uptake change was found to be 11.5%. In [7], this compound displayed an aggregation suppression score of 0.963.

As for `CN1C2CCC1CC(OC(=O)c1c[nH]c3ccccc13)C2` (stereo not given), the period change in [9] was 0.005 h (inactive).

With `O=C(Nc1ccccc1)c1ccccc1O`, the inhibition in assay [10] (at 0.5 µM) was -12.4% (inactive); in assay [10] (measured here: combination with BGB IC40, at 0.05 µM), -23.1%; in [10] (setting [15]), -15.5%; in assay [10] (measured here: combination with cisplatin, at 5 µM), 13.9%; in [11] (at 0.5 µM), -8.88% (inactive); in assay [11] (measured here: combination with BGB at IC20, at 0.5 µM) it was -7.52%. The inhibition in assay [11] (measured here: combination with cisplatin at IC20, at 0.5 µM) is 4.38%; in assay [12] (at 0.5 µM), 1.08% (inactive); in [12] (cisplatin combination, at 0.5 µM) it was 7.73%; in assay [12] (cisplatin combination, at 5 µM), -4.41%; in [12] (measured here: BGB IC40 combination 0.05 uM, at 0.05 µM), 23%; in [12] (single agent, at 5 µM), 16.7%. The inhibition in [13] (at 0.5 µM) is 11.8% (inactive); in [13] (cisplatin combo, at 5 µM), 41.7%; in assay [13] (measured here: BGB IC40 combination, at 0.05 µM), -1.52%; in assay [13] (setting [15]) it was 26.1%; in assay [13] (single agent, at 5 µM) it was 5.55%; in assay [14] (at 0.5 µM), -2.83% (inactive). Moreover, the inhibition in assay [14] (measured here: with BGB IC20 combination, at 0.5 µM) is 17.8%; in assay [14] (measured here: with cisplatin IC20 combination, at 0.5 µM), -13.1%; in assay [14] (single agent, at 0.05 µM), 12.8%; in assay [14] (single agent, at 5 µM) it was 42.5%.

`CCCC(=O)O[C@]1(C(=O)CO)CCC2[C@@H]3CCC4=CC(=O)CC[C@]4(C)C3[C@@H](O)C[C@@]21C` (stereo not given in full): the inhibition in assay [1] is -18.1%. Further, the score in assay [2] amounted to 1.15. The compound also displayed a rescue above control in assay [3] of -7.82. In addition, in [4], the cytochrome c release ratio was 1.03. This compound also yielded an inhibition of aggregation in [5] of 77.8%. Moreover, the glutamate uptake change in [6] was found to be 33.4%. This compound came in with an inclusion score in assay [8] of 2. Further, the aggregation suppression score in assay [7] turned out to be 1.38.

With `CO/N=C(/C(=O)N[C@@H]1C(=O)N2C(C(=O)O)=C(COC(C)=O)CS[C@H]12)c1csc(N)n1`, the inhibition in [1] was 6.49%. This compound came in with a score in [2] of 1.38. The same compound had a rescue above control in assay [3] of 2.83. The cytochrome c release ratio in [4] came out at 1.43. In assay [5], this compound returned an inhibition of aggregation of 86.2%. For the same compound, the glutamate uptake change in assay [6] is -17.6%. The inclusion score in assay [8] is 2. This compound displayed an aggregation suppression score in assay [7] of 1.39.

Take `C[C@@H]1CC2C3C[C@H](F)C4=CC(=O)C=C[C@]4(C)[C@@]3(F)[C@@H](O)C[C@]2(C)[C@@]1(O)C(=O)COC(=O)C(C)(C)C` (stereo not given in full): in assay [1], the inhibition is -23.2%. In assay [2], this compound came in with a score of 1.34. Further, the rescue above control in assay [3] was determined as 16. For the same compound, in [4], the cytochrome c release ratio was 0.82. For the same compound, the inhibition of aggregation in assay [5] stood at 39.8%. The glutamate uptake change in assay [6] was determined as 27.8%. For the same compound, the inclusion score in assay [8] turned out to be 2. The same compound registered an aggregation suppression score in [7] of 1.12.

Regarding `CNC[C@@H](O)c1ccc(O)c(O)c1`, in assay [1], the inhibition was 15.5%. The score in [2] amounted to 1.46. In assay [3], this compound showed a rescue above control of -0.75. In assay [4], the cytochrome c release ratio is 0.7. In [5], this compound had an inhibition of aggregation of 86.2%. In addition, the glutamate uptake change in assay [6] was -6.16%. In addition, the inclusion score in assay [8] turned out to be 1. Moreover, the aggregation suppression score in assay [7] stood at 1.31.

For `COc1ccc(C[C@H](N)C(=O)N[C@@H]2[C@@H](CO)OC(n3cnc4c(N(C)C)ncnc43)[C@@H]2O)cc1` (stereo not given in full), the inhibition in [1] was 52.2%. This compound showed a score in assay [2] of 1.68. The rescue above control in assay [3] is -10.3. In addition, the cytochrome c release ratio in [4] is 1.17. Besides, the inhibition of aggregation in [5] was determined as 54%. Further, the glutamate uptake change in [6] worked out at 15.3%. Also, in [7], the aggregation suppression score worked out at 1.32.

Turning to `C#C[C@]1(O)CCC2C3CCc4cc(O)ccc4C3CC[C@@]21C` (stereo not given in full), the inhibition in assay [1] came out at 15.5%. In [2], the score amounted to 0.67. The same compound returned a rescue above control in assay [3] of -11.3. Also, the cytochrome c release ratio in assay [4] was 1.15. In [5], the inhibition of aggregation amounted to 38.1%. Also, in [6], the glutamate uptake change is -12.7%. The compound also yielded an aggregation suppression score in assay [7] of 0.484.

In the case of `CC1(C)O[C@@H]2CC3C4C[C@H](F)C5=CC(=O)C=CC5(C)C4C(O)CC3(C)[C@]2(C(=O)CO)O1` (stereo not given in full), the inhibition in [1] was determined as 7.08%. The same compound had a score in [2] of 1.24. Besides, the rescue above control in [3] was 14.2. Also, the cytochrome c release ratio in assay [4] was found to be 1.01. The same compound displayed an inhibition of aggregation in assay [5] of 73%. In addition, in assay [6], the glutamate uptake change worked out at 41.4%. This compound also had an inclusion score in assay [8] of 2. The compound further gave an aggregation suppression score in assay [7] of 0.735.

Take `Cc1c(C)c2c(c(C)c1O)CCC(C)(CCCC(C)CCCC(C)CCCC(C)C)O2` (stereo not given): the inhibition in assay [1] turned out to be 25.1%. The score in [2] is -0.94. For the same compound, the rescue above control in assay [3] was -0.91. Further, the cytochrome c release ratio in [4] was 1.24. This compound also showed an inhibition of aggregation in assay [5] of 78.9%. In addition, in [6], the glutamate uptake change is -4.89%. Moreover, in assay [8], the inclusion score stood at 2. Moreover, the aggregation suppression score in [7] stood at 0.219.
